Legend:
Test in all cases: log2 ratio of Biotin-Ahx-Ub-VS probe labelling (fragment/DMSO); higher = less target engagement (more negative = stronger competition), active = hit call of the paper (q ≤ 0.05, log2 ratio ≤ -1)
Conditions in all cases: compound concentration: 200 uM; treatment time: 3 h
[1] = biological target: T1, ALG13 (UniProt Q9NP73)
T1 sequence (whole entry): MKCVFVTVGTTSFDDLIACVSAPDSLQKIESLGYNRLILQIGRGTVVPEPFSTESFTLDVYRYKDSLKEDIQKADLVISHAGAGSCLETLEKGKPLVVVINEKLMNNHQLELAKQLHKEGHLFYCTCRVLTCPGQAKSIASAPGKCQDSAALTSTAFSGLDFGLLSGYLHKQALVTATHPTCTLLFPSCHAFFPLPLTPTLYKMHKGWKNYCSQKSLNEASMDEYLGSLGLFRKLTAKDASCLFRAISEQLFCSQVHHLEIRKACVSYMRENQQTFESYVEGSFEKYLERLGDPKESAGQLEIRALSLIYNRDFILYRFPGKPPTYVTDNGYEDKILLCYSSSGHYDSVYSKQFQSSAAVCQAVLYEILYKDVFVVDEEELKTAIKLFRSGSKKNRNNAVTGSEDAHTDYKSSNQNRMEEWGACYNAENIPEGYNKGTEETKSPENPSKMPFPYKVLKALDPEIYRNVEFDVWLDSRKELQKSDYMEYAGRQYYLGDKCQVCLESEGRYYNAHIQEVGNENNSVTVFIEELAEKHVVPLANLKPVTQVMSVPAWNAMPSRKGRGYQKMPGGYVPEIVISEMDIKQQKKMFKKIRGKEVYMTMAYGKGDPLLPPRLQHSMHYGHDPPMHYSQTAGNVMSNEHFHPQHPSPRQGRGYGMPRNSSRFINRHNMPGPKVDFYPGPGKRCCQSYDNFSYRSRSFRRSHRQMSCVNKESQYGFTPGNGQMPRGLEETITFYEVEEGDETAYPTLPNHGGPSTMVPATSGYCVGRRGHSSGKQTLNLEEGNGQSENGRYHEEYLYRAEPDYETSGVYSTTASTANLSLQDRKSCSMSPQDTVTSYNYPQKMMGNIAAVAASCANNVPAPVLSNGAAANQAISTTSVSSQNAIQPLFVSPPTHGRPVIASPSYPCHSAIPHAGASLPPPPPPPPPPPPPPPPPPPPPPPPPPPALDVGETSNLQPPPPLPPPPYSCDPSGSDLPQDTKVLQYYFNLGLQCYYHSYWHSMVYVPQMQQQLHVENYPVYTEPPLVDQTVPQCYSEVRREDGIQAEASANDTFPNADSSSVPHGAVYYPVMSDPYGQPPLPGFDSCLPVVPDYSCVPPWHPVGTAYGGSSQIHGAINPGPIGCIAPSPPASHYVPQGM
Method in brief: (§1)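 HEK293T lysate, 495 µg per sample in Tris/CHAPS/IGEPAL buffer with protease inhibitors, was treated in triplicate with fragment at 200 µM or vehicle for 3 h and then with Biotin-Ahx-Ub-VS at 0.5 µM final for 1 h. Labelled DUBs were NeutrAvidin-enriched, digested with LysC and trypsin, and run by diaPASEF LC-MS/MS. Spectronaut label-free quantities were global-median-normalised, and values are average log2 fragment/vehicle ratios by unpaired t-test on proteins with ≥2 unique peptides.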

[2] = biological target: ATXN3 (UniProt P54252)
ATXN3, sequence (P54252 whole entry): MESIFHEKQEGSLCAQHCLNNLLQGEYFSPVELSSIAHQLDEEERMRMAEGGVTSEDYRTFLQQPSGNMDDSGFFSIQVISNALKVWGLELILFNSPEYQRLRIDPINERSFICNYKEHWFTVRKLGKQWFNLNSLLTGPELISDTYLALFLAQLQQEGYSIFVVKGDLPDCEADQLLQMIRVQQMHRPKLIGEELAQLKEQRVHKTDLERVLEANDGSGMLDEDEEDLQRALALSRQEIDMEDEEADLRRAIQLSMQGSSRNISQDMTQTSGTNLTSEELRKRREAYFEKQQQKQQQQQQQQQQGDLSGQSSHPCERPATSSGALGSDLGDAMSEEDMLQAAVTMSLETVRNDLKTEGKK
Method in brief: as §1

[3] = biological target: T2, BAP1 (UniProt Q92560)
T2 sequence (whole entry): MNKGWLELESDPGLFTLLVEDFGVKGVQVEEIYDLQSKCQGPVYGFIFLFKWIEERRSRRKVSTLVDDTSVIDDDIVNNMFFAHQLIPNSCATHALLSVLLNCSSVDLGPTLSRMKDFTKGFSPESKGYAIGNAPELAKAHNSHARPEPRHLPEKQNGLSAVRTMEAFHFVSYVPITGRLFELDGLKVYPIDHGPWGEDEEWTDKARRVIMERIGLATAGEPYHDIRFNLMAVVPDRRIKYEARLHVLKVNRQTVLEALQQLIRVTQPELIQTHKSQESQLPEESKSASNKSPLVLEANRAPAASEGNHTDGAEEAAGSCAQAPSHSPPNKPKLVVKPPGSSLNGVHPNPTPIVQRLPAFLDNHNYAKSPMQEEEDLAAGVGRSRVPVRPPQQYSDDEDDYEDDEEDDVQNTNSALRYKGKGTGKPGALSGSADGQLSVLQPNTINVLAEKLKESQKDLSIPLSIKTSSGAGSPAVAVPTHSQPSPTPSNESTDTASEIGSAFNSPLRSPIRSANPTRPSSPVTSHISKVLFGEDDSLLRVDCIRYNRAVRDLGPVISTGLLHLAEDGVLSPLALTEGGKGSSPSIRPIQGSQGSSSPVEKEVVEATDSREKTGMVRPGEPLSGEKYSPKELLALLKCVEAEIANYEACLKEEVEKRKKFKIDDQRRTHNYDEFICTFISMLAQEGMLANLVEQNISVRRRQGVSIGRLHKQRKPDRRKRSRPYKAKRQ
Method in brief: as §1

[4] = biological target: EIF3F (UniProt O00303)
EIF3F, sequence (O00303 whole entry): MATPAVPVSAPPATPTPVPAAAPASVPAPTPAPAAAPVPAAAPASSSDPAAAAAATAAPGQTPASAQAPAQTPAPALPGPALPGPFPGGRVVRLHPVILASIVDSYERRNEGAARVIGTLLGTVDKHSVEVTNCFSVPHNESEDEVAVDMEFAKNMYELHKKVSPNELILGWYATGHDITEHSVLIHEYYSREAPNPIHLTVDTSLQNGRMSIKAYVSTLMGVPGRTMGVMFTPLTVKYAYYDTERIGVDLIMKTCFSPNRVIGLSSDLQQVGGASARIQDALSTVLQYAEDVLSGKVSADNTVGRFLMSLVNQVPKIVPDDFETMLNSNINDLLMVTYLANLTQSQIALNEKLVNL
Method in brief: as §1

[5] = biological target: EIF3H (UniProt O15372)
EIF3H, sequence (O15372 whole entry): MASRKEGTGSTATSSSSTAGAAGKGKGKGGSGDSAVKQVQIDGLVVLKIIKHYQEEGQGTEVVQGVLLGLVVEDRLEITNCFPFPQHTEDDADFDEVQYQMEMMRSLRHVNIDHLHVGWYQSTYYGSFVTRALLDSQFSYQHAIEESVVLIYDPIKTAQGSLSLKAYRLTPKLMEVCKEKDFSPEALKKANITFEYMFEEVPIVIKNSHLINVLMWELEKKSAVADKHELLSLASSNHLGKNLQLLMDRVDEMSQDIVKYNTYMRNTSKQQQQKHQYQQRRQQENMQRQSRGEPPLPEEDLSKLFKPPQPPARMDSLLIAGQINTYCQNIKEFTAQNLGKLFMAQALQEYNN
Method in brief: as §1

[6] = biological target: T3, FAM105A (UniProt Q9NUU6)
T3 sequence (whole entry): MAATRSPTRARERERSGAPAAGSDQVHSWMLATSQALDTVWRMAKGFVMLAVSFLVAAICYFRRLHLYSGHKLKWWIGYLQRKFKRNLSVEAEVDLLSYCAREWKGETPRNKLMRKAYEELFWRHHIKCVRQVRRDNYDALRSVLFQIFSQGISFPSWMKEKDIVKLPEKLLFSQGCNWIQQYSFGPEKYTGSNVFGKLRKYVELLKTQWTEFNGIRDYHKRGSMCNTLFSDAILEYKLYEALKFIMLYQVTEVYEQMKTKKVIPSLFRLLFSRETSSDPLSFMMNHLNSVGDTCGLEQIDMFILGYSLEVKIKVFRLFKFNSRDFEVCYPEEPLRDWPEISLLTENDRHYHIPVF
Method in brief: as §1

[7] = biological target: OTUB1 (UniProt Q96FW1)
OTUB1, sequence (Q96FW1 whole entry): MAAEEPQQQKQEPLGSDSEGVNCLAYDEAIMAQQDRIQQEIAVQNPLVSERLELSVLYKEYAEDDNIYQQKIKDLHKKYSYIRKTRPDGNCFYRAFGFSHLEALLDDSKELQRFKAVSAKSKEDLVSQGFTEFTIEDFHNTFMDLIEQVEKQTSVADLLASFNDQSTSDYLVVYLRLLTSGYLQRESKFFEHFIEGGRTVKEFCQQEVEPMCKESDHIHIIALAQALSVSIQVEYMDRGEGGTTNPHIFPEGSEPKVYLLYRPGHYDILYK
Method in brief: as §1

[8] = biological target: T4, OTUD4 (UniProt Q01804)
T4 sequence (whole entry): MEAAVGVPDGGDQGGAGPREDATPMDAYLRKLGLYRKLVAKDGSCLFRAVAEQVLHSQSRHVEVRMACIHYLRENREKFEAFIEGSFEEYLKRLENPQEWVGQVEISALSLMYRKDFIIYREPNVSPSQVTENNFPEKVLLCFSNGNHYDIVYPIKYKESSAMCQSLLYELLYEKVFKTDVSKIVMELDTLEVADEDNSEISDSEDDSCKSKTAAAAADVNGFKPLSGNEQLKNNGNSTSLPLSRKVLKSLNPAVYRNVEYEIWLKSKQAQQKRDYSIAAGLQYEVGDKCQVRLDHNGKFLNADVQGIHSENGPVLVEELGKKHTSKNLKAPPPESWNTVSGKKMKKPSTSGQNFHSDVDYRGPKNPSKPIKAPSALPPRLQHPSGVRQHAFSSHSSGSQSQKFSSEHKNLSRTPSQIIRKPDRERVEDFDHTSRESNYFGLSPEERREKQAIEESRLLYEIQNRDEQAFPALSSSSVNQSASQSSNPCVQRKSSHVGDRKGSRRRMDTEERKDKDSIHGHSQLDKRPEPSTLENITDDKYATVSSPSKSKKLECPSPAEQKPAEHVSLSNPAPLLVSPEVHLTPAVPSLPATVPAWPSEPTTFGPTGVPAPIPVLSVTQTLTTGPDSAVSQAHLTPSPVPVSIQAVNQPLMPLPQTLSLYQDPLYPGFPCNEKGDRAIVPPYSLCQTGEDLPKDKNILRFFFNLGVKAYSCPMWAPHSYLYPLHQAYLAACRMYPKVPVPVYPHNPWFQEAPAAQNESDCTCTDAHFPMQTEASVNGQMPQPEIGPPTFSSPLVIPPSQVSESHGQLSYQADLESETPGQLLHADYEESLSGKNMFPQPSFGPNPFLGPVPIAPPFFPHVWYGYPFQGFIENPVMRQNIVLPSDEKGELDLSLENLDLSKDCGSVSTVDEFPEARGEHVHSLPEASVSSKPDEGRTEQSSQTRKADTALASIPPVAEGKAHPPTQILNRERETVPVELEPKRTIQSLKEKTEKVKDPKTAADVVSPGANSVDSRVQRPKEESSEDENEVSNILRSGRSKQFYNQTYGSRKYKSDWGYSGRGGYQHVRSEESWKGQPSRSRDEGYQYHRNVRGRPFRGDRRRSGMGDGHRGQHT
Method in brief: as §1

[9] = biological target: T5, OTUD5 (UniProt Q96G74)
T5 sequence (whole entry): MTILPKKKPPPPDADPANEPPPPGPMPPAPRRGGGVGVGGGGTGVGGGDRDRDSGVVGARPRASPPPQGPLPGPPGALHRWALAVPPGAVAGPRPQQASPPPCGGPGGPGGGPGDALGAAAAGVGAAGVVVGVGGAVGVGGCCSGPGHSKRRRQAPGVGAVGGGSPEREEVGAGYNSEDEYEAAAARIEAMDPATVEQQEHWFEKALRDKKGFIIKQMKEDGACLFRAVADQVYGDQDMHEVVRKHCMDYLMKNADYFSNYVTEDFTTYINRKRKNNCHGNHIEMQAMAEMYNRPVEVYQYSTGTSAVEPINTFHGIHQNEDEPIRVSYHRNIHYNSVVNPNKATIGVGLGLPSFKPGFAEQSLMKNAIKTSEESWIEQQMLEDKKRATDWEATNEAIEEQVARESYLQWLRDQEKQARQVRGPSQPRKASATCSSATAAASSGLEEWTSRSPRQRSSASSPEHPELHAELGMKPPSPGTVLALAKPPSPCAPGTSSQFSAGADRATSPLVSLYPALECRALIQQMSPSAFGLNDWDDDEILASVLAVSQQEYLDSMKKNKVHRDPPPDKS
Method in brief: as §1

Measured: log2 ratio of Biotin-Ahx-Ub-VS probe labelling

O=C(CCl)N[C@H]1CCS(=O)(=O)c2ccccc21
inactive: [1] -0.0339 | [2] -0.224 | [4] -0.052 | [5] 0.251 | [6] -0.522 | [7] 0.161 | [9] -0.117
active: [3] -2.12 | [8] -1.08
